Measured values published in article PMC5540273 (PLoS ONE, 2017).

The molecules below were run on FGR. Settings: concentration: 1 μM,replicates: in singlicate; n = 1.
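Further: KINOMEscan kinase panel screen.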

Compound | %Inh [%]
CN(C)CCOc1ccc(-c2cc(-c3c[nH]nc3-c3ccccn3)ccn2)cc1 [GW835314] | 7
CC(C)N1C(=O)Cc2cc(Nc3ncc(C(F)(F)F)c(NCc4cccc(S(C)(=O)=O)c4)n3)ccc21 | 5
O=C(NCCNc1ccnc(NCc2ccc(F)cc2)n1)c1cc2ccccc2s1 [GSK1379944] | 29
CCn1c(-c2nonc2N)nc2c(C#CC(C)(C)O)nc(OCCN)cc21.Cl.Cl [GSK902056] | 30
Cc1occc1-c1nc(N)c(OC[C@@H](N)Cc2c[nH]c3ccccc23)cc1-c1cc2c(C)n[nH]c2cn1 [GSK1660450] | 91.6
Cl.Cl.NC[C@H](Cc1ccc(C(F)(F)F)cc1)NC(=O)c1cc(Br)c(-c2ccnc3[nH]ccc23)s1 [GSK1487252] | 31
C[C@@H]1CCN(C(=O)CC#N)C[C@@H]1N(C)c1ncnc2[nH]ccc12 | 1
CNC(=O)c1ccccc1Sc1ccc2c(/C=C/c3ccccn3)n[nH]c2c1 | 85
Cc1n[nH]c2ccc(-c3cc(OC[C@@H](N)Cc4ccccc4)cnc3-c3ccoc3)cc12.O=C(O)C(F)(F)F.O=C(O)C(F)(F)F [GSK507358] | 45
O=C(NCCCN1CCOC1=O)c1cnc(NCc2cc(Cl)ccc2Cl)nc1NC1CCCC1 | 29
Cl.Cl.Nc1nc(-c2ccc3c(N)n[nH]c3c2)cc(N2CCCC(NC(=O)c3ccccc3)C2)n1 (stereo not drawn) [GSK2286775] | 8
Cc1cc(C(=O)Nc2ccc(Oc3ccc4nc(NC(=O)C5CC5)cn4n3)cc2)nn1-c1ccccc1 | 59
